The list is not random: actives were taken first. Their share in the collection is about 2.4%.
Arbovirus anti – blocks arbovirus infection; arbovirus infection cell-based antiviral screen; inhibition, % at 10 µM; 0.37% of 200,000 active; AID 1251; in the data active = inhibition above about 30%
Hck Nef HTS – human Hck-Nef kinase inhibition; P08631; Recombinant Hck-YEEI plus Nef, Z-Lyte FRET kinase assay; 0.68% of 220,000 active; inhibition, % at 20 µM;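 active = Hck-Nef kinase inhibition above about 50%, limit read from the data; inactive = inhibition below that limit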
EP2 antag – EP2 receptor (human) inhibition | inhibition, % at 25 µM | AID 1422 | C6 glioma cells expressing human EP2, cAMP TR-FRET; cells stimulated with saturating PGE2 | P43116 | 0.52% of 260,000 active;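 active = percent inhibition above 40 after rounding to a whole number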;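 also: rat C6 glioma host cells with rolipram phosphodiesterase inhibitor present; the protocol text gives 20 µM as final concentration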
EP2 mod – modulates human prostaglandin E2 receptor EP2 signaling; EP2-expressing cells, cAMP HTRF FRET, PGE2 co-stimulation; induction, % at 25 µM; 0.83% of 260,000 active; AID 940;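 active = compounds whose cAMP rise, as percent of the full-agonist control response, exceeds 60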;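 also: rat C6 glioma line stably carrying human EP2 under a CMV promoter; the protocol text gives 20 µM as final concentration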
p97 inhibitor – inhibitors of human p97 ATPase; P55072; recombinant p97 ATPase, Kinase-Glo ATP luminescence, 3 h; inhibition, % at 8 µM; 0.42% of 220,000 active; AID 1481; in the data active = inhibition above about 15%
p97 confirm – confirmation of human p97 ATPase inhibitors | recombinant p97 ATPase, Kinase-Glo ATP luminescence | shares compounds with p97 inhibitor | AID 1517 | inhibition, % at 8 µM | 44% of 760 active;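 active = percent inhibition of p97 ATPase above a set limit, the primary screen's mean plus 3 SD, cut at about 15% in these data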
Hck-Nef confirm – confirmation of Hck-Nef kinase inhibitors | calls only at 10 µM | 28% of 1,300 active | shares compounds with Hck Nef HTS | Recombinant Hck-YEEI:Nef, Z-Lyte FRET kinase assay;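 active = average inhibition of at least 50%, with Z-scores no higher than 3 in both the phospho-tyrosine peptide and fluorescence counterscreens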
Numbers stand for hits; - = inactive; . = not tested or not shown; + = active, no number.

SMILES	Arbovirus anti	Hck Nef HTS	EP2 antag	EP2 mod	p97 inhibitor	p97 confirm	others
CN1CCc2nc(N)c(C#N)c(-c3ccccc3)c2C1	-	-	-	-	-	.
COc1ccc2c3c1OC1C(OC)C=CC4C(C2)CN(C)CC341 (centres undefined)	.	.	-	-	.	.
CCCCn1c(NS(=O)(=O)c2ccccc2)c(C(=O)OCC)c2nc3ccccc3nc21	-	-	-	-	21	-
CC(C)(C)OC(=O)c1c(N)n(Cc2ccco2)c2nc3ccccc3nc12	-	-	-	-	16	-
CN1C(=O)NC(=O)/C(=C/c2ccc([N+](=O)[O-])o2)C1=O	.	-	-	-	-	.
COCCCn1c(N)c(C(=O)NCc2ccco2)c2nc3ccccc3nc21	.	-	-	-	37	19
CC(=O)N1CCCc2cc(C(O)CN3CC=C(c4ccc(F)cc4)CC3)ccc21 (centres undefined)	.	.	-	-	.	.
CC(=O)O[C@@H]1C[C@@]2(C)[C@H](c3ccoc3)C[C@H]3O[C@]32[C@]2(C)C(=O)C(O)=C3C(C)(C)C(=O)C=C[C@]3(C)C12 (some centres undefined)	.	.	-	-	.	.
O=C(CN1C2CCC1CC(O)(c1cccnc1)C2)OC1CCCCC1 (centres undefined)	.	.	-	-	.	.
O=S(=O)(Nc1nccs1)c1ccc([As](=O)(O)O)cc1	.	.	-	-	.	.
COc1ccc(-c2nc(C)sc2CC(=O)N(CCN(C)C)C2CCCC2)cc1	.	.	-	-	.	.
Nc1c(C(=O)NCCN2CCOCC2)c2nc3ccccc3nc2n1Cc1ccco1	-	58	-	-	-	.	Hck-Nef confirm=-
Cc1cc(C)nc(NC2=NCCN2)n1	.	.	-	-	.	.
Cc1[nH]n(-c2ccccc2)c(=O)c1C(c1ccc([N+](=O)[O-])cc1)c1c(C)[nH]n(-c2ccccc2)c1=O	-	-	-	-	40	-
CCCCCc1nc2ccccc2c(=O)n1-c1ccccc1[N+](=O)[O-]	-	-	-	-	-	.
COC1C(OC(=O)c2ccc(C)[nH]2)C(O)C(Oc2ccc3c(O)c(NC(=O)c4ccc(O)c(CC=C(C)C)c4)c(=O)oc3c2Cl)OC1(C)C (centres undefined)	.	55	-	-	-	.	Hck-Nef confirm=-
CCn1nc(CC(=O)N(CCN(C)C)Cc2ccc(F)cc2)c2ccccc2c1=O	.	.	-	-	.	.
O=C1NC(=O)C(=Cc2coc3ccccc3c2=O)C(=O)N1	-	97	-	-	-	.	Hck-Nef confirm=+
O=C1NC(=O)C(=Cc2ccc(-c3ccccc3[N+](=O)[O-])o2)C(=O)N1	.	76	-	-	-	.	Hck-Nef confirm=+
CCN(CC)C(=O)c1ccc(N2C(=O)C3CC=C(Cl)CC3C2=O)cc1 (centres undefined)	-	-	-	-	16	-
Nc1c(C(=O)NCCc2ccccc2)c2nc3ccccc3nc2n1CCN1CCOCC1	-	53	-	-	-	.	Hck-Nef confirm=-
COCCNC(=O)c1c(N)n(Cc2ccco2)c2nc3ccccc3nc12	-	-	-	-	-	.
C/C(CC(c1ccccc1)c1c(O)c2ccccc2oc1=O)=N\NC(N)=S (centres undefined)	-	-	-	-	-	.
CCCn1cc(CN2C3CCC2CC(O)(c2ccccc2F)C3)cn1 (centres undefined)	.	.	-	-	.	.
O=C(CN1C(=O)CN=C(c2ccc(Cl)cc2)c2c1sc1c2CCCC1)NCc1ccco1	.	.	-	-	.	.
SMILES	Arbovirus anti	Hck Nef HTS	EP2 antag	EP2 mod	p97 inhibitor	p97 confirm	others
Nc1c(C(=O)NCCN2CCOCC2)c2nc3ccccc3nc2n1Cc1ccccc1	.	95	-	-	35	-
CN[C@H]1C[C@H]2O[C@@](C)([C@H]1OC)n1c3ccccc3c3c4c(c5c6ccccc6n2c5c31)C(=O)NC4	-	.	-	-	15	-
N#Cc1ccccc1NC(=O)CN1CC=C(c2ccccc2)CC1	-	55	-	-	-	.	Hck-Nef confirm=-
CCN(CC)CCN=Cc1c(O)n(CCc2ccccc2)c(=O)[nH]c1=O	-	62	-	-	-	.	Hck-Nef confirm=-
Cc1cc(NC(=O)CN2C3CCC2CC(O)(c2nccn2C)C3)no1 (centres undefined)	.	.	.	-	.	.
NC(=S)N/N=C/c1coc2ccccc2c1=O	-	53	-	-	-	.	Hck-Nef confirm=-
COCCCn1c(N)c(C(=O)OC(C)COC)c2nc3ccccc3nc21 (centres undefined)	-	-	-	-	15	-
CCC(C)NC(=O)c1c(N)n(CC2CCCO2)c2nc3ccccc3nc12 (centres undefined)	-	-	-	-	29	-
CC(C)c1ccc(N2C(=O)NC(=O)/C(=C/C=C/c3ccco3)C2=O)cc1	-	-	59	-	16	-

Source: PubChem BioAssay (several laboratories)
